“And” between values parts separate entries of the source, which are not always exact repeats. Equal entries are not always repeated. Results filed as inconclusive are left out. The source made the active and inactive calls. How the source made its calls: active means hit-call score of the fitted dose curve at least 0.9, where 1 is the maximum; inconclusive means response in the unintended direction; inactive means score below 0.9.
Columns and labels:
[1] = target: rat Thyrotropin Releasing Hormone Receptor (TRH), Trhr (gene 25570) (UniProt Q01717); assay: NVS_GPCR_rTRH: NovaScreen (NVS) G Protein-Coupled Receptor Assay for rat Thyrotropin Releasing Hormone Receptor (TRH) (AID 2283329);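 further: hit means lower bound tracer signal versus DMSO baseline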
Procedure, shortened: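 Test compounds are screened at 25 uM in duplicate against radioligand binding in rat forebrain membranes, with active pairs followed up over a concentration range. Detection uses filter-based radiodetection after a 4 h exposure.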

[2] = target: rat Peripheral-type Benzodiazepine Receptor (PBR), Tspo (gene 24230) (UniProt P16257); assay: NVS_MP_rPBR: NovaScreen (NVS) Membrane Protein Assay for rat Peripheral-type Benzodiazepine Receptor (PBR) (AID 2283335)
Procedure, shortened: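 Radioligand displacement, rat kidney membrane prep, 1 h exposure, filter-based scintillation read; DMSO baseline, loss-of-signal scored. Primary screen at 25 uM in duplicate, actives followed up in concentration series.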

[3] = NVS_IC_rCaBTZCHL: NovaScreen (NVS) Ion Channel Assay for Calcium Channel, Type L, Benzothiazepine Site (CaBTZCHL) (AID 2283337)
Procedure, shortened: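 Competitive displacement of a site-specific radioligand from rat cortex membranes, measured as signal loss against DMSO baseline by filter radiodetection after 1.5 h. Single-point 25 uM primary screen.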

[4] = target: bovine Estrogen Receptor (ER), ESR1 (gene 407238) (UniProt P49884); assay: NVS_NR_bER: NovaScreen (NVS) Nuclear Receptor Binding Assay for bovine Estrogen Receptor (ER) (AID 2283345);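 further: actives lower the bound radioligand count which means they displace the ER ligand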
Procedure, shortened: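 Bovine uterine membranes; tritiated or iodinated radioligand; competitive displacement; 18 h; scintillation read; DMSO negative control; 25 uM duplicates, then concentration series for actives.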

[5] = target: Estrogen receptor (Homo sapiens) (UniProt P03372); assay: OT_ER_ERaERa_1440: Odyssey Thera (OT) 24-hour HEK293T Protein-Complementation Assay for Estrogen Receptor-alpha/-alpha Homodimer (AID 2283349);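 further: hits raise fluorescence above DMSO for agonists and antagonists alike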
Procedure, shortened: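 Protein-fragment complementation between two human ERα ligand-binding domains (aa 310-547) in stably transfected HEK293T cells was monitored after 24 h treatment, using fluorescence intensity relative to vehicle controls.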

[6] = target: Estrogen receptor (Homo sapiens) (UniProt P03372); assay: OT_ER_ERaERa_0480: Odyssey Thera (OT) 8-hour HEK293T Protein-Complementation Assay for Estrogen Receptor-alpha/-alpha Homodimer (AID 2283351);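 further: rise in fluorescence from reassembled reporter fragments on ERα LBD homodimer in nucleus or whole cell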
Procedure, shortened: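 Binding reporter in which dimerisation of ERα LBD (aa 310-547) fusions reconstitutes a fluorescent reporter in HEK293T cells. Compounds incubated 8 h; mean fluorescence intensity increase versus DMSO scored.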

[7] = target: T1, Estrogen receptor (Homo sapiens) + Estrogen receptor beta (Homo sapiens) (UniProt P03372+Q92731); assay: OT_ER_ERaERb_0480: Odyssey Thera (OT) 8-hour HEK293T Protein-Complementation Assay for Estrogen Receptor-alpha/-beta Heterodimer (AID 2283352)
Procedure, shortened: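 Compound added to HEK293T cells carrying split-reporter-tagged ER-alpha and ER-beta LBDs, incubated 8 hours, then imaged by laser scanning cytometer. Signal rise in nucleus, or nucleus and cytoplasm, over vehicle was fitted in the positive direction.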

[8] = target: T1, Estrogen receptor (Homo sapiens) + Estrogen receptor beta (Homo sapiens); assay: OT_ER_ERaERb_1440: Odyssey Thera (OT) 24-hour HEK293T Protein-Complementation Assay for Estrogen Receptor-alpha/-beta Homodimer (AID 2283356);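 further: heteromer of ER alpha and ER beta binding domains; hits raise reporter fluorescence and both agonists and antagonists give an increase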
Procedure, shortened: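 Stable HEK293T PCA line, ERα LBD 310-547 + ERβ LBD 263-489 fused to reporter fragments; 24 h treatment; fluorescence read by laser scanning cytometry; positive fitting direction relative to DMSO.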

[9] = target: Estrogen receptor beta (Homo sapiens) (UniProt Q92731); assay: OT_ER_ERbERb_0480: Odyssey Thera (OT) 8-hour HEK293T Protein-Complementation Assay for Estrogen Receptor-beta/-beta Homodimer (AID 2283357);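 further: active means signal gain over DMSO baseline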
Procedure, shortened: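 Cells (HEK293T, stable ER-beta LBD PCA pair) are treated 8 hours, fixed and Draq5-stained; signal is fluorescence intensity increase relative to vehicle, fitted in the gain direction.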

[10] = target: Androgen Receptor/SRC-1 Co-activator, AR (gene 367) (UniProt P10275); assay: OT_AR_ARSRC1_0960: Odyssey Thera (OT) 16-hour HEK293T Protein-Complementation Assay for Androgen Receptor/SRC-1 Co-activator (AID 2283353);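 further: actives raise the signal above DMSO so potency reflects increased AR and SRC-1 complex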
Procedure, shortened: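 Interaction of AR with SRC-1 was followed by YFP fragment complementation in HEK293T cells after 16 h of dosing. Gain of nuclear-over-cytoplasmic 488 nm fluorescence against DMSO controls defined activity.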

[11] = target: Sodium channel protein type 1 subunit alpha (Rattus norvegicus) (UniProt P04774); assay: NVS_IC_rNaCh_site2: NovaScreen (NVS) Ion Channel Assay for rat Sodium Channel, Site 2 (NaCh) (AID 2283322);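 further: hit means loss of radioligand binding signal relative to DMSO so AC50 marks displacement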
Procedure, shortened: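 Membranes: rat forebrain. Format: competitive radioligand displacement, filter separation, scintillation readout, 1 h exposure. Primary screen in duplicate at 25 uM; actives retested in concentration series.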

[12] = target: human Opioid Receptor Mu (Opiate Mu), OPRM1 (gene 4988) (UniProt P35372); assay: NVS_GPCR_hOpiate_mu: NovaScreen (NVS) G Protein-Coupled Receptor Assay for human Opioid Receptor Mu (Opiate Mu) (AID 2283290);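 further: hits lower bound tracer signal versus DMSO meaning displacement of the ligand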
Procedure, shortened: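 Here, radioligand binding to CHO-extracted receptor was measured after 2.5 h using filter-based scintillation detection. Initial single-concentration screening used 25 uM in duplicate with plate controls; confirmed actives went to concentration-response testing.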

[13] = target: rat Neonicotinoid receptor (NNR), Chrna7 (gene 25302) (UniProt Q05941); assay: NVS_LGIC_rNNR_BungSens: NovaScreen (NVS) Ligand-Gated Ion Channel Assay for rat Neonicotinoid receptor (NNR) (AID 2283315)
Procedure, shortened: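 Radioligand displacement binding on rat cortical membranes, 2.5 h incubation, filtration and scintillation counting. Loss of specific binding fitted relative to DMSO.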

[14] = target: human Peripheral-type Benzodiazepine Receptor (PBR), TSPO (gene 706) (UniProt P30536); assay: NVS_MP_hPBR: NovaScreen (NVS) Membrane Protein Assay for human Peripheral-type Benzodiazepine Receptor (PBR) (AID 2283331);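 further: hits reduce radioligand binding relative to DMSO baseline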
Procedure, shortened: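 Scintillation counts of filter-bound radioligand served as read-out after 1 h chemical dosing of human colonic membrane preparations. Activity was scored as signal loss against DMSO; initial duplicates at 25 uM, confirmatory concentration series afterward.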

[15] = target: rat Gamma-Aminobutyric Acid Type A Receptor, Non-Selective (GABAR-NonSelective), Gabra1 (gene 29705) (UniProt P62813); assay: NVS_LGIC_rGABAR_NonSelective: NovaScreen (NVS) Ligand-Gated Ion Channel Assay for rat Gamma-Aminobutyric Acid Type A Receptor, Non-Selective (GABAR-NonSelective) (AID 2283326)
Procedure, shortened: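 Radioligand displacement on rat whole-brain extract, 1 h, filter scintillation readout; signal loss fitted versus DMSO. Primary screen in duplicate at 25 uM; hits (e.g. ≥30% inhibition) retested in concentration-response up to 50 uM.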

[16] = target: Androgen Receptor/SRC-1 Co-activator, AR (gene 367) (UniProt P10275); assay: OT_AR_ARSRC1_0480: Odyssey Thera (OT) 8-hour HEK293T Protein-Complementation Assay for Androgen Receptor/SRC-1 Co-activator (AID 2283354);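 further: hits raise the complementation signal above DMSO so AC50 marks enhancers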
Procedure, shortened: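 Measures AR/SRC-1 binding by Venus YFP fragment complementation in HEK293T stable lines at 8 h post-dose. Imaging quantifies the 488nm nucleus/cytoplasm ratio in ≥400 cells; DMSO defines baseline.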

[17] = target: rat Adrenergic Receptor, Alpha 2 (Adra2), Non-selective Binding, Adra2a (gene 25083) (UniProt P22909); assay: NVS_GPCR_rAdra2_NonSelective: NovaScreen (NVS) G Protein-Coupled Receptor Assay for rat Adrenergic Receptor, Alpha 2 (Adra2), Non-selective Binding (AID 2283299)
Procedure, shortened: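 Rat cortical membranes, radioligand competitive displacement read by filter-based scintillation counting 1.25 hours after dosing. Primary screen in duplicate at 25 uM; actives followed up in concentration series.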

Chain of Estrogen receptor beta (Homo sapiens) (Q92731 whole entry, looked up, the tested form may be a part): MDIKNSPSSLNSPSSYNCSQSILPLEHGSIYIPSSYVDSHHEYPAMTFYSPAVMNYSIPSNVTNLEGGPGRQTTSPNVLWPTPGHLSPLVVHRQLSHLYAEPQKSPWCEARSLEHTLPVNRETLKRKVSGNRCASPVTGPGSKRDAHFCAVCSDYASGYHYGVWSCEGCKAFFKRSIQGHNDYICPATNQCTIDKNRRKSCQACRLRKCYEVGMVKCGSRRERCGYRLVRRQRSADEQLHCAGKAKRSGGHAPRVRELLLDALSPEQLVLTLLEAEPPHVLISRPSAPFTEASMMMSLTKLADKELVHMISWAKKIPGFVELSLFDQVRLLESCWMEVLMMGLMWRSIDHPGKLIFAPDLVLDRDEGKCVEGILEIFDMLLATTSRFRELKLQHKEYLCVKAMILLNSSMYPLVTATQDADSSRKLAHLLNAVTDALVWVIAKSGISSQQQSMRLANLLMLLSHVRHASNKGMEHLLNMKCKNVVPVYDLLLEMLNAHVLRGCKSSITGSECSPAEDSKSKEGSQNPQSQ
Chain of rat Peripheral-type Benzodiazepine Receptor (PBR), Tspo (gene 24230) (P16257 whole entry, looked up): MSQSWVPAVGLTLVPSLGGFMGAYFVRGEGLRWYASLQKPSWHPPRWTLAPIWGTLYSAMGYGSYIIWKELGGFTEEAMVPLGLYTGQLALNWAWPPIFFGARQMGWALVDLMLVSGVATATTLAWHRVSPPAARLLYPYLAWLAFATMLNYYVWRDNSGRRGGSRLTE
Chain of rat Thyrotropin Releasing Hormone Receptor (TRH), Trhr (gene 25570) (Q01717 whole entry, looked up): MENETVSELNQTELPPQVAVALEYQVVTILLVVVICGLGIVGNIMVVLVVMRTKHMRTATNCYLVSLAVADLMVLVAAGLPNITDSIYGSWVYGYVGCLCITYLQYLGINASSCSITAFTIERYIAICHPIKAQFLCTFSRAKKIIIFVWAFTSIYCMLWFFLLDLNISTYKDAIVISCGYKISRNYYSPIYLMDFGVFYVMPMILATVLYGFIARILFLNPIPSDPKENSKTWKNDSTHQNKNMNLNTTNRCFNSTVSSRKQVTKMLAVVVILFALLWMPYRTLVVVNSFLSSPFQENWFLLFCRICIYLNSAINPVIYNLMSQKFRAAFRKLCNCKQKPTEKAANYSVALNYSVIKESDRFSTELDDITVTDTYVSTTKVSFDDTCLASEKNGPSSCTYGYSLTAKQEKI
Chain of human Opioid Receptor Mu (Opiate Mu), OPRM1 (gene 4988) (P35372 whole entry, looked up): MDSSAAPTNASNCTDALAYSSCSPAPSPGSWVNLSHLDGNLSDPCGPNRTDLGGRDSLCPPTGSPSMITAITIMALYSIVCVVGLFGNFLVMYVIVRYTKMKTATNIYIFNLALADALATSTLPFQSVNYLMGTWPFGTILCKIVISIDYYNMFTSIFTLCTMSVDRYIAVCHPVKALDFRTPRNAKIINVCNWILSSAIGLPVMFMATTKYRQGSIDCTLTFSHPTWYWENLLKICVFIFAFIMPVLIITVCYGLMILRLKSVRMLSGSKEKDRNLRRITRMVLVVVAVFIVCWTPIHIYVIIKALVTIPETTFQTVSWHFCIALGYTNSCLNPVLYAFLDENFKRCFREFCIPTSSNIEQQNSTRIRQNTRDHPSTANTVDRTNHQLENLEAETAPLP
Chain of Androgen Receptor/SRC-1 Co-activator, AR (gene 367) (P10275 whole entry, looked up, the tested form may be a part): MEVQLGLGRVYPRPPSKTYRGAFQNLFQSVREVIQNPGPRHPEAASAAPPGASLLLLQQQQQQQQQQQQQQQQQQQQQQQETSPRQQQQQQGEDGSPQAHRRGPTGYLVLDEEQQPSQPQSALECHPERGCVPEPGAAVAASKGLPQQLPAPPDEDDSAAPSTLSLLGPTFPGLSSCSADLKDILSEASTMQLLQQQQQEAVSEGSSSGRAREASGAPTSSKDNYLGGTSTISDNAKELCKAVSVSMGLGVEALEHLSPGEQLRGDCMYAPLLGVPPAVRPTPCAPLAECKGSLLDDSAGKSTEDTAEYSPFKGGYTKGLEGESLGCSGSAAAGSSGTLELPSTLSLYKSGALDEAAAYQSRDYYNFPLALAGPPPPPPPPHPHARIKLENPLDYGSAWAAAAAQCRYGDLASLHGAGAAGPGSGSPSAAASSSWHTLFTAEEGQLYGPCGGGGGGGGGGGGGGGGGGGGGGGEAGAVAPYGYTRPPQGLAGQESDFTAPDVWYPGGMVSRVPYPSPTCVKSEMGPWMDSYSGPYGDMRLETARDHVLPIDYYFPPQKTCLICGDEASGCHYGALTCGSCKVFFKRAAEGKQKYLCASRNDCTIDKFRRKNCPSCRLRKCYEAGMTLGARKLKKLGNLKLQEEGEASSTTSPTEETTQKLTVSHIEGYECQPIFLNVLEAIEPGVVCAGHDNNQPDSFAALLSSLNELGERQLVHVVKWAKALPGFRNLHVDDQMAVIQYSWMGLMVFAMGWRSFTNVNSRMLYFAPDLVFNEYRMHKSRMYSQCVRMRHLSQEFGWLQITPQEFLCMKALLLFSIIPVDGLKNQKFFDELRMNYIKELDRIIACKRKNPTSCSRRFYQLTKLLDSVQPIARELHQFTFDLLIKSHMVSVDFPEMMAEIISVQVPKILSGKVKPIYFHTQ
T1 sequence (P03372 whole entry, looked up): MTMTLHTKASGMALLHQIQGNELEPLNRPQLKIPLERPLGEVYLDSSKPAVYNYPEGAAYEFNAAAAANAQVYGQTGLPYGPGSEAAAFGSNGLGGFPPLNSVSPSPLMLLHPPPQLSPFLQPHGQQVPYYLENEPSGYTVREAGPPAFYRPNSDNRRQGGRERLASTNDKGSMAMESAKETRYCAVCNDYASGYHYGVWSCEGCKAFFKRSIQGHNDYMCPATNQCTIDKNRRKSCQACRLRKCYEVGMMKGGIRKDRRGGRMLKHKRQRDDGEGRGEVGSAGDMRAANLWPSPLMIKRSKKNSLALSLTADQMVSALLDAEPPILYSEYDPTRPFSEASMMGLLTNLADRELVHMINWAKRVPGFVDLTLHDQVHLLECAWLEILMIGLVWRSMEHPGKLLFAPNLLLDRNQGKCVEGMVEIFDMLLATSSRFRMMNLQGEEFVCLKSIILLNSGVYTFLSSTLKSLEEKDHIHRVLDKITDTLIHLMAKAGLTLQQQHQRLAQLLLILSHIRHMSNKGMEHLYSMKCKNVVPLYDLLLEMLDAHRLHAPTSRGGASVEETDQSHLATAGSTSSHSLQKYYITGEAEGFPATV
T1 sequence (Q92731 whole entry, looked up): as the sequence (Q92731 whole entry, looked up, the tested form may be a part) above
Chain of Estrogen receptor (Homo sapiens) (P03372 whole entry, looked up, the tested form may be a part): as the sequence (P03372 whole entry, looked up) above
Chain of human Peripheral-type Benzodiazepine Receptor (PBR), TSPO (gene 706) (P30536 whole entry, looked up): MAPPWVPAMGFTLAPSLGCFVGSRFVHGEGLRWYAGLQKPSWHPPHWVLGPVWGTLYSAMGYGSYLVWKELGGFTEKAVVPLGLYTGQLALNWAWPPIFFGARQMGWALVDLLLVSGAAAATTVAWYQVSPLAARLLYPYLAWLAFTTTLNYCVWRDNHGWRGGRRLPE
Chain of rat Adrenergic Receptor, Alpha 2 (Adra2), Non-selective Binding, Adra2a (gene 25083) (P22909 whole entry, looked up): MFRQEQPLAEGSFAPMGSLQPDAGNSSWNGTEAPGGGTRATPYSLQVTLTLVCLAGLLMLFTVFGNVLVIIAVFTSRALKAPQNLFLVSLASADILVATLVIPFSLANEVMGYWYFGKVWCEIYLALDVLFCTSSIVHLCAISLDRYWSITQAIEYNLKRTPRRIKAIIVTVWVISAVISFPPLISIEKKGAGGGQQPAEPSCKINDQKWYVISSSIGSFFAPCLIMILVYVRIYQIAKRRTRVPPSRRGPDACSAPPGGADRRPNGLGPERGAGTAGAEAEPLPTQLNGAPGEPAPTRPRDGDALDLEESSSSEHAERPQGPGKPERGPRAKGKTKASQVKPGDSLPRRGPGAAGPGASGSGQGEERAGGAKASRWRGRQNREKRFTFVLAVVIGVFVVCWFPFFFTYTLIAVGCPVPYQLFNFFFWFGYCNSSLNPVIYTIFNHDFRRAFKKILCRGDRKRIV

SMILES: CC1COc2ccccc2N1C(=O)C(Cl)Cl (centres undefined)
- outcome [1]: inactive
- AC50 [2]: 11 µM (active) and 9.31 µM (active)
- outcome [3]: inactive
- AC50 [4]: 0.588 µM (active)
- outcome [5]: inactive
- outcome [6]: inactive
- outcome [7]: inactive
- outcome [8]: inactive
- outcome [9]: inactive

SMILES: C[Si](O[Si](C)(C)C)O[Si](C)(C)C
- outcome [1]: inactive
- outcome [10]: inactive
- outcome [9]: inactive

SMILES: O=C=NC1CCC(CC2CCC(N=C=O)CC2)CC1 (centres undefined)
- AC50 [11]: 4.47 µM (active)

SMILES: CC(C)(C#N)c1cc(Cn2cncn2)cc(C(C)(C)C#N)c1
- outcome [1]: inactive
- outcome [9]: inactive

SMILES: Nc1cc([N+](=O)[O-])ccc1Cl
- outcome [12]: inactive

SMILES: CSc1nnc(C(C)(C)C)c(=O)[nH]1
- outcome [13]: inactive

SMILES: CC(C)C[C@H]1C(=O)N2CCC[C@H]2[C@]2(O)O[C@](NC(=O)[C@@H]3C=C4c5cccc6[nH]c(Br)c(c56)C[C@H]4N(C)C3)(C(C)C)C(=O)N12
- outcome [1]: inactive

SMILES: C=C(C)C(=O)O
- outcome [1]: inactive
- outcome [5]: inactive
- outcome [6]: inactive
- outcome [7]: inactive
- outcome [8]: inactive

SMILES: Cc1ccc2sc3cccc(C)c3c2c1
- outcome [12]: inactive

SMILES: CC1=CC(=O)NS(=O)(=O)O1
- outcome [1]: inactive

SMILES: CC(C)=CCC[C@H](C)CC=O
- outcome [11]: inactive

SMILES: C=CCOc1nc(OCC=C)nc(OCC=C)n1
- outcome [1]: inactive
- AC50 [14]: 14.3 µM (active)
- AC50 [2]: 6.87 µM (active)
- outcome [9]: inactive

SMILES: O=C(O)c1ccc([N+](=O)[O-])cc1
- AC50 [15]: 4.02 µM (active)
- outcome [9]: inactive

SMILES: O=C(Cl)c1cccc(C(=O)Cl)c1
- outcome [1]: inactive
- outcome [9]: inactive

SMILES: NCCCN1CCOCC1
- outcome [1]: inactive
- outcome [5]: inactive
- outcome [6]: inactive
- outcome [10]: inactive
- outcome [16]: inactive
- outcome [8]: inactive
- outcome [9]: inactive

SMILES: OCCOCCOCCOCCO
- outcome [1]: inactive
- outcome [5]: inactive
- outcome [7]: inactive
- outcome [8]: inactive
- outcome [9]: inactive

SMILES: CCn1c2ccccc2c2cc(N)ccc21
- AC50 [17]: 25 µM (active)

SMILES: CCCCCCCCCCCCN
- outcome [1]: inactive

SMILES: CC1(C)[C@@H]2CC[C@@]1(C)[C@H](O)C2
- outcome [1]: inactive

SMILES: O=C1OC2(c3cc(Br)c(O)c(Br)c3Oc3c2cc(Br)c(O)c3Br)c2c(Cl)c(Cl)c(Cl)c(Cl)c21
- AC50 [12]: 0.0961 µM (active)

SMILES: CCCOCC(C)O (centres undefined)
- AC50 [12]: 14.8 µM (active)
- outcome [10]: inactive
- outcome [16]: inactive

SMILES: COc1cc2ncnc(Nc3cccc(Cl)c3)c2cc1OC
- AC50 [12]: 4.36 µM (active)
- outcome [14]: inactive
- outcome [2]: inactive
- outcome [3]: inactive

SMILES: Cc1cccc(C)c1C
- outcome [11]: inactive

SMILES: OCCN1CCNCC1
- outcome [1]: inactive
- outcome [5]: inactive
- outcome [6]: inactive
- outcome [7]: inactive
- outcome [8]: inactive
- outcome [9]: inactive

From PubChem BioAssay (EPA / NIEHS)
